From publication PMC12136788 come the findings set out here.

Numbering of substitutions follows the chain as printed. Over roughly 24,000 sequences, “enrichment r” has its median near 0.99; the highest 2% begin near 3.7. For the sample, the highest values were picked, then their nearest neighbours and some sequences at random.

B1: chr14:23562722:23562723:-_ENSG00000100813_ENST00000605057|hu_mus|FALSE|FALSE (ssRNA)
RNA: GGGAGUUCUACAGUCCGACGAUCUGGCUCAUUUCCUCCCCGAUCUGUGAAUUUGGCUGGAAUGCAGCAUGGGGUGUUGAGUGUUUUUGUAAAUUUUCUAGCAUUAGAGCCCCUUUGAGCCGCUUGACCAGGGCACUCUUCUGCCAACAGAGGAUUGAGCAUCA
B2: 107524198_107526941_663_CDS_ENSMUSG00000028613_ENSMUST00000106731|mouse|control|control (ssRNA)
RNA: GGGAGUUCUACAGUCCGACGAUCGGGAUGAGGCGCGAGUAGUCCCGCUUCACCAGGUCUAUCCUCCGCACCUCGUGUCGGUUCGUGAAGAUCAGAGAUGGGCUCUUGCCGGCUACAGCUUUGCAGUUCUUGGUCAGUGUAUCCCAACAGAGGAUUGAGCAUCA
B3: chr11:72497679:72497680:+_ENSMUSG00000020794_ENSMUST00000021148|mus_mus|motif|central (ssRNA)
RNA: GGGAGUUCUACAGUCCGACGAUCUAUUGCUACAUCCAAUCCAAGAGAUGGGUGAAUCAUAGUACAAAAAGGACAAAGCACCGGGUGAUGACCCCUCCUCUGAAGUCAUCGUGAAAAACUCAAGUAAUUUACUAGUAUUUCAGUCAACAGAGGAUUGAGCAUCA
B4: chr10:35314101:35314102:-_ENSG00000108094_ENST00000537177|hu_mus|motif|central (ssRNA)
RNA: GGGAGUUCUACAGUCCGACGAUCUUCACCUGUACAGAGAUAAUGCAACCAUGUCAGCUUCCGUCCACUGAAAUGCUGGCGGUAAAACAAUUCAAACAUCUGUACACUUUUCUCUAGCUCUUGGGGAAUUGCAAAUGUAGAUGACAACAGAGGAUUGAGCAUCA
B5: chr10:22825647:22825648:-_ENSG00000150867_ENST00000376573|hu_hu|FALSE|FALSE (ssRNA)
RNA: GGGAGUUCUACAGUCCGACGAUCUCAUCAUUAUUAUCUUCAUUAUUCUGAAUACUGUCUCACAUCUUUCAACUCCAAAAAAAAAAAAAAAAAAAAAAAACUGAUCCACAGUUUGUUGUGUGAUGCCAACACGGUGCCUGACAUCAACAGAGGAUUGAGCAUCA
B6: chr9:88635815:88635816:+_ENSG00000135040_ENST00000361671|hu_hu|FALSE|FALSE (ssRNA)
RNA: GGGAGUUCUACAGUCCGACGAUCUCCUCCUGCCAAUAACUUCAUAACCACAAAGUUGGGUUUGGCAACCUUUAAAAUUCUAUUAACCUCAUGGUCCGGGUUAGGAAUAUUUUCCAAUAUCAUUUUUGCCUGUUGAAAGUGCUUCAACAGAGGAUUGAGCAUCA
B7: chrX:153994619:153994620:+_ENSG00000130826_ENST00000369550|hu_mus|FALSE|FALSE (ssRNA)
RNA: GGGAGUUCUACAGUCCGACGAUCUCCAACAUACUCUUUGCCUGCACUCUGUUGUGAUUUCACCAAACGAGUGGCUCGUUCAAUGCACACAAUUAAACAACCAGUCACUUUGGGAUCUAGUGUGCCACUGUGGCCAGUCUUCUCCAACAGAGGAUUGAGCAUCA
B8: chr2:203071915:203071916:-_ENSG00000116030_ENST00000392246|hu_hu|FALSE|FALSE (ssRNA)
RNA: GGGAGUUCUACAGUCCGACGAUCCAAAGAGAUGGGGUGCCAGUUUUCAAUUCCGUUUUGAACACCACAUUACAAAAGAACUAUUUUUAAAAAUAAAAAAGGAUUGAGGGAAAAGAAAAAAAAUAAAAAGAAUAUCUAAACUGUCAACAGAGGAUUGAGCAUCA
B9: chr18:43482294:43482295:-_ENSMUSG00000024501_ENSMUST00000121805|mus_mus|FALSE|FALSE (ssRNA)
RNA: GGGAGUUCUACAGUCCGACGAUCUGACAGAGUUUUGCCUAGCAUUUGAGAGGCCCUGGACUCAAUUGUCCAGCUCUACAAAAUGAAAUAAACAGAAAUUCCCCACCUCAAAAAAAAAAAACAACAACAACAACAACAAAAAACCAACAGAGGAUUGAGCAUCA
B10: chr19:60013232:60013233:-_ENSMUSG00000040022_ENSMUST00000171986|mus_hu|FALSE|FALSE (ssRNA)
RNA: GGGAGUUCUACAGUCCGACGAUCCUUAUCUUUUAACUUUGCAAAAGGAGAUCUGGUUUUGUCCUUCAUUGAUAAGUCAAACAUACUUGCGGUCAUAUUGUUCCUCAUAAACUGAAUAUUGACCUUUAUCUCACCCCUGUUUUUCAACAGAGGAUUGAGCAUCA
B11: chr2:203071915:203071916:-_ENSG00000116030_ENST00000392246|hu_hu|motif|central (ssRNA)
RNA: B8 RNA with U81G, A82G
B12: chr2:203071830:203071831:-_ENSG00000116030_ENST00000392246|hu_hu|FALSE|FALSE (ssRNA)
RNA: GGGAGUUCUACAGUCCGACGAUCAGGGGACUGAGGCUUGAUCACCAAAAAUCAGCACAAUGAAAACAAACAAUAAUGAAUAAUGAGCACUAGAAUUCAAAUUACCAGAUGUUUCAAAGAGAUGGGGUGCCAGUUUUCAAUUCCCAACAGAGGAUUGAGCAUCA
B13: chr7:17500836:17500837:-_ENSMUSG00000019370_ENSMUST00000019514|mus_mus|FALSE|FALSE (ssRNA)
RNA: GGGAGUUCUACAGUCCGACGAUCUGAACUGAACACAAUAUUGCCCGGUUUGUUUGUUUGUUUAAAAAAAAAAAAAAAAAAGGAAAAACAAAAAACCAAAAUAAAACCCCGAAACAUUCCGCAAAGUCCACAGCCUCACGCCUACAACAGAGGAUUGAGCAUCA
B14: chr5:180275300:180275301:-_ENSG00000196670_ENST00000512132|hu_hu|FALSE|FALSE (ssRNA)
RNA: GGGAGUUCUACAGUCCGACGAUCUCAUCAUCACUGCCCCCUCCCAAACCAAUUACAUCAAGUUUAUACUUAAAGACCACUAAUAUUAAAUAAAUUUAUAUUCCCUGAAACCUAUCCUCCCUGAAUUUGCCUGUUGGAGGCCCUCAACAGAGGAUUGAGCAUCA
B15: chr6:74304526:74304527:-_ENSG00000119899_ENST00000355773|hu_hu|motif|central (ssRNA)
RNA: GGGAGUUCUACAGUCCGACGAUCUAAUUAAGCAAAGGUAUCAGGAGGUCUGUUUCAGCUCAUUCCCUUUAGUAUGGCCCGGAAAAAUCAACAGAACUGUCCUACUUCAUGUUGCCCGACUAGCAGGCAGGUAUGUGAACCUAACAACAGAGGAUUGAGCAUCA
B16: 6859137_6859426_438_3pUTR_ENSG00000089693_ENST00000435120|human|control|control (ssRNA)
RNA: GGGAGUUCUACAGUCCGACGAUCGUCUGAAUCCCGAACAGUCCUCCGUGUCUCCCGGAUCCCGCCUGGUGCCGAGCGCAUCUCUGAUGUCUCUUGGUAGACCUUGGGGGCACCAUCACCCGUAUUGGAGUAGGAGAUGACAGUCAACAGAGGAUUGAGCAUCA
B17: chr18:35731670:35731671:+_ENSMUSG00000037236_ENSMUST00000166793|perfect_dup|motif|central (ssRNA)
RNA: GGGAGUUCUACAGUCCGACGAUCUGACCCUGUGAAUCCCUACCGAGAGAUGACUGCUGGAAUGACUUGGACAUUGUAGAACGGUCUCUUGUCUAUUUUAUAGAUCAAAAAAAAAAAAAAAAGUUUUAAAAGAUGGCCAAAAAGCAACAGAGGAUUGAGCAUCA
B18: chr1:39494564:39494565:+_ENSG00000168653_ENST00000372967|hu_hu|hu_hu_hu_mus_True|28_78 (ssRNA)
RNA: GGGAGUUCUACAGUCCGACGAUCAUGCAUUCGCCUCAUCGUUUUGUACCGAAGCAAACACUCUACGAAGUCAUCGAACUCUAUCUUGCACUCCUUUUUCGCCCGGGUAUAACCGAUCCCGUGUGCACACUCUAUCCACUCUUUCAACAGAGGAUUGAGCAUCA
B19: chr7:44244176:44244177:+_ENSG00000106636_ENST00000223369|hu_mus|hu_hu_hu_mus_False|48_48 (ssRNA)
RNA: GGGAGUUCUACAGUCCGACGAUCACUGUCGCUCCGGACGUAGACAUGGCAAAGAUACUCUUGUUCUUUGACAGAAGCUCUGCUGCCUUUCGAUGAGCGUUCCACAAUCAGUUGACUUGUAAAGGUCAUGAAUUCCUGCACACUCAACAGAGGAUUGAGCAUCA
B20: chr2:157388114:157388115:+_ENSMUSG00000067786_ENSMUST00000109526|mus_mus|motif|central (ssRNA)
RNA: GGGAGUUCUACAGUCCGACGAUCUUGGUGGAGGUGGUCCCUGUCUCCAGGAGCUUACAAUCUAGCUGGGGAGACACGGCGGAUGCACACUUAAACCAGUACAAUUAGCGACUACCACAAUAUUGACCACAACUGCUGCGUGAGCAACAGAGGAUUGAGCAUCA
B21: chr2:120842339:120842340:+_ENSMUSG00000023572_ENSMUST00000060455|mus_mus|motif|central (ssRNA)
RNA: GGGAGUUCUACAGUCCGACGAUCCUUAAGGACAGAGGCUGCCUUUCUAUCGAGCAAACACCCUGUCAAAGCUCCACUUCGGAAAGCAGACGUUAAAAAAACUUAAAAAAUAAAUAGGUAAAGCAGACACUGGAUCGUGGGUGUCAACAGAGGAUUGAGCAUCA
B22: chr1:185089287:185089288:-_ENSG00000121486_ENST00000367506|hu_hu|FALSE|FALSE (ssRNA)
RNA: GGGAGUUCUACAGUCCGACGAUCUGACUGGACAUGGCUUUCUGACUGUCCUCCAGUGUAGGUGGGGGUGCUGUACUUUAAAAGGAUAGAUUUAAACUGCAUCAGAGGUGCAUCUGUGCGUACACCCAUUGGGUCAAAAUGAGUCAACAGAGGAUUGAGCAUCA
B23: 104620154_104620274_4085_CDS_ENSMUSG00000074994_ENSMUST00000117237|mouse|control|control (ssRNA)
RNA: GGGAGUUCUACAGUCCGACGAUCACCUCCACUUUCAAUAUUUUCCUCAUCUGUAAAACCUUCUAUUGCAACUGUGUCCUGUCCUUUUGCCAACUGGUCUGAAGGAAGACUAUCAAGUUCGAUGGCUGUGGGGGAUUCUGUGGACAACAGAGGAUUGAGCAUCA
B24: 158551514_158564203_814_3pUTR_ENSG00000122335_ENST00000367104|human|control|control (ssRNA)
RNA: GGGAGUUCUACAGUCCGACGAUCCACCCUUCUGAGCAGCUAGACUCUGACUGCUUUCACUAAGAGCCAAAGAUGUAAAAUACUGGAUACACUCAUCUAGCUCUGUUUGAGGUAAGGAAGCCAGCAACUGUCUGAGCUCUUCUUCAACAGAGGAUUGAGCAUCA
B25: chr2:120842339:120842340:+_ENSMUSG00000023572_ENSMUST00000060455|mus_mus|FALSE|FALSE (ssRNA)
RNA: B21 RNA with G80U, G81A
B26: 13689013_13692640_988_3pUTR_ENSMUSG00000022684_ENSMUST00000023365|mouse|control|control (ssRNA)
RNA: GGGAGUUCUACAGUCCGACGAUCCACUCCCAGGGCUCUCACACGCUCCAGCUCCGUGAGGAUGACCCUUCUGUGGCUACUGUUCUCUAUGGUAUAAGGUGCCCUGGAAAACUCUUCUUCUGUCAAAGUUAAAAGCAACCUUCCCAACAGAGGAUUGAGCAUCA

This assay deals with T1, UNK ZnF1-3 (human, UniProt Q9C0B0 31-174).
T1 sequence: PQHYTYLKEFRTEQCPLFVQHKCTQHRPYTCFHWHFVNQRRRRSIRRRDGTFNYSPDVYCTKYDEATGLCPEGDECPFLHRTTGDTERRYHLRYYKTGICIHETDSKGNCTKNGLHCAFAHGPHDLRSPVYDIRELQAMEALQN
As to the kind of experiment: nsRBNS (natural sequence RNA bind-n-seq); RBNS binding buffer (assumed for nsRBNS): 25 mM Tris pH 7.5, 150 mM KCl, 3 mM MgCl2, 0.01% Triton X-100, 500 ug/ml BSA, 20 U/ml SUPERase-In, 4 C; UNK is unkempt and MSI1 is Musashi-1; names of the RNAs are library labels; protein concentration not given here; high values mean tight binding.
B1: the binding signal stood at 0.906 enrichment R.
The molecule B2 came in with a binding signal of 0.464 enrichment R.
In turn, B3 showed a binding signal of 0.978 enrichment R.
As to B4, the binding signal was determined as 0.886 enrichment R.
Molecule B5 came in with a binding signal of 5.07 enrichment R.
Molecule B6 had a binding signal of 1.04 enrichment R.
B7: the binding signal was 0.751 enrichment R.
Consider B8, for which the binding signal amounted to 32.1 enrichment R.
Regarding B9, the binding signal was 3.06 enrichment R.
B10 came in with a binding signal of 0.548 enrichment R.
Molecule B11 gave a binding signal of 20.1 enrichment R.
B12: the binding signal is 3.55 enrichment R.
As to B13, the binding signal amounted to 6.58 enrichment R.
The result for B14 reads 3.55 enrichment R; that for B15, 0.917 enrichment R.
As for B16, the figure is 0.67 enrichment R; as for B17, 3.64 enrichment R; as for B18, 0.645 enrichment R.
For B19, the binding signal worked out at 0.634 enrichment R.
For B20, the binding signal came to 1.28 enrichment R.
B21 had a binding signal of 3.71 enrichment R.
As for B22, the binding signal is 0.951 enrichment R.
In the case of B23, the binding signal amounted to 0.848 enrichment R.
On to B24, for which the binding signal was 0.91 enrichment R.
As for B25, the figure is 5.28 enrichment R.
B26 returned a binding signal of 0.702 enrichment R.
